Reference: PubChem BioAssay (NCATS)
Records with an inconclusive call do not appear. Active and inactive are the calls of the source. Calls follow the shape of the dose curve; as a rule, active = well fitted curve in the direction sought with a large enough effect; inconclusive = small, poorly fitted or top-dose-only effect, or effect the other way, or another doubt; inactive = no such curve, though single readings can be large or run the other way.

The molecules below were run against Transient receptor potential cation channel subfamily V member 1 (Homo sapiens) (UniProt Q8NER1) (assay: HTS Assay for Compounds that Act as Enhancers of the Vanilloid Receptor 1 (AID 488979; also: 0% is about no effect)). Conditions: TRPV1-expressing cells, enhancer of channel activity, stimulated with capsaicin at EC20; series mostly up to 41.7 µM; activity change, positive = enhancement: at the top concentration.
Transient receptor potential cation channel subfamily V member 1 (Homo sapiens), sequence (Q8NER1 whole entry, looked up): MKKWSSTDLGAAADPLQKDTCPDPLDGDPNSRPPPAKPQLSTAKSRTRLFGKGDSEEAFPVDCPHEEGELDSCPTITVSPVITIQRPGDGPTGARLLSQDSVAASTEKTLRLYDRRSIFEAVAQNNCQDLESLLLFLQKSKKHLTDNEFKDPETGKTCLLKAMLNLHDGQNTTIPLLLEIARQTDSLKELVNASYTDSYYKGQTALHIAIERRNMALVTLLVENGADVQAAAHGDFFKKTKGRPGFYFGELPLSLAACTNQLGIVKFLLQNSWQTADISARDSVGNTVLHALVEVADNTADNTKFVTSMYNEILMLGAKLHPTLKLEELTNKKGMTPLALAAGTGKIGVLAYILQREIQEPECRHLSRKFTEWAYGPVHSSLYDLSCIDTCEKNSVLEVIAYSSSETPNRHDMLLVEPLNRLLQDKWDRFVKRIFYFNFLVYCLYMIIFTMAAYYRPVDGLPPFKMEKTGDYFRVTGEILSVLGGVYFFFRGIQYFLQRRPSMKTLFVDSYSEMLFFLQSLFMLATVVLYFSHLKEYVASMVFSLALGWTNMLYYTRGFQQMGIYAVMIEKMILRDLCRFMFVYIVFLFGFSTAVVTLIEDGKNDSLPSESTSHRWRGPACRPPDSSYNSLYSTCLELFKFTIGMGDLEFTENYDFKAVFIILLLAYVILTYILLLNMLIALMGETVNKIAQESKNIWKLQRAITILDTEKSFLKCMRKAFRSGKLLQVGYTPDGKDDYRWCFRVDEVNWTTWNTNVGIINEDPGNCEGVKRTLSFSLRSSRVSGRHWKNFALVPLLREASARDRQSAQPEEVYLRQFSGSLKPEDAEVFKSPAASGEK
Text: The transient receptor potential ion channel, family V, number 1, (TRPV1) is one of the most important molecular transducers of painful stimuli and a potential target for analgesic drug development. Although recent clinical trials with orthosteric antagonists have not produced a successful drug because of a hyperthermia side effect and their tendency to block thermal noxious pain, this ion channel is undeniably well placed in the pain pathway, and the idea of blocking pain signals before they enter the CNS is an excellent concept and of proven efficacy when TRPV1 agonists are used. We propose a new approach involving allosteric modulation to impose an activity-dependent constraint within the context of inflammation and tissue damage that would alter the responsiveness of the channel in a way that an orthosteric vanilloid antagonist cannot achieve. We believe that the allosteric modulator approach has not been explored for this target.
The main goal of this proposal is to identify additional, new, potent allosteric modulators of TRPV1 that can be used to investigate TRPV1 function. Our recent report provides evidence of proof of concept, but the compounds are just at the edge of utility in terms of potency. […] The question of whether they can be used as analgesic agents is complex, but if suitable compounds are identified then testing for analgesic properties will be conducted.
Upon TRPV1 activation in TRPV1 cells, the channel opens and extracellular cations flow through the channel into the cytosol. A calcium binding dye (Fluo-8) becomes fluorescent when bound to calcium. This dye is pre-loaded into cells and is used as a marker for calcium influx.
The amount of accumulated calcium is precisely quantified using the FDSS kinetic reader and the calcium dye.
For the HTS assay, freshly prepared cells are plated at a density of 2000/well in 3 ul medium in 1536-well plates and cultured overnight at 35.5C. Cells will be loaded with 1 ul of the homogeneous calcium dye (ABD Bioquest) at room temperature for 40 to 90 minutes. Plates will be loaded into the FDSS kinetic reader and a 1 sec / cycle for 10 second baseline signal will be measured. Compound library will then be added with a pintool at 23 nl and measured kinetically for 3 minutes. This portion of the read is considered the agonist portion of the screen. Following the 3 minutes of incubation, an on board pipettor will deliver 1 ul of capsaicin for a final concentration equal to the EC20. Signal will be measured kinetically for an additional 2 minutes. This portion of the read is considered the allosteric enhancer portion of the screen.
The FDSS reader has a standard filter set capable of measuring calcium bound Fluo-8 (ex=480 and em=520 nm).

Row | SMILES | activity change, positive = enhancement
1 | S=C(Nc1ccccc1)Nc1nccs1 | -5.32% (inactive)
2 | COc1ccc2c(c1)c(CC(=O)N1CCOCC1)c(C)n2C(=O)c1ccc(Cl)cc1 | 8.78% (inactive)
3 | NC(CCC(=O)NCS(=O)(=O)O)C(=O)O (stereo not given) | -4.29% (inactive)
4 | COC(=O)c1c(-c2cc(OC)c(OC)c(OC)c2)c2ccnc(OCc3ncccn3)c2c(=O)n1Cc1ccnc(C)c1 | 14.2% (inactive)
5 | Nc1c(S(=O)(=O)O)cc(Nc2ccc(Nc3nc(Cl)nc(Nc4ccc(S(=O)(=O)O)cc4)n3)c(S(=O)(=O)O)c2)c2c1C(=O)c1ccccc1C2=O | 17.3% (inactive)
6 | CC(N)=NCc1cccc(CN)c1 | -6.16% (inactive)
7 | O=C(Nc1cc(C(=O)Nc2ccc(S(=O)(=O)O)cc2S(=O)(=O)O)cc(C(=O)Nc2ccc(S(=O)(=O)O)cc2S(=O)(=O)O)c1)Nc1cc(C(=O)Nc2ccc(S(=O)(=O)O)cc2S(=O)(=O)O)cc(C(=O)Nc2ccc(S(=O)(=O)O)cc2S(=O)(=O)O)c1 | 1.1% (inactive)
8 | O=C(OCCN1CCCCC1)c1c[nH]c2ccccc12 | 13.5% (inactive)
9 | Oc1cc2c(c(Cl)c1O)CCNCC2c1ccccc1 (stereo not given) | 10.3% (inactive)
10 | CC(C)=CCC/C(C)=C/CC/C(C)=C/CSc1ccccc1C(=O)O | 15.5% (inactive)
11 | COc1ccccc1NC(=O)Nc1nc(-c2cccnc2)nc2ccccc12 | -1.31% (inactive)
12 | CN(C)CCCCSC(=N)N | -2.03% (inactive)
13 | O=C(O)c1cc(=O)c2ccc(Cl)cc2[nH]1 | 3.85% (inactive)
14 | CCCCCCCCCCCCC/C=C/[C@@H](O)[C@@H](N)CO | -3.67% (inactive)
15 | Cc1cccc(/C=C/c2ccccc2)n1 | -24.6% (inactive)
16 | N#C/C(=C\c1ccc(O)c(O)c1)C(=O)Nc1ccccc1 | 13.7% (inactive)
17 | C[N+](C)(C)CCC(=O)c1cccc2ccccc12 | 19.1% (inactive)
18 | NCCNS(=O)(=O)c1cccc2cnccc12 | -1% (inactive)
19 | COc1cc2c(cc1C(F)(F)F)N(C(=O)Nc1cc(F)cc(-c3cccnc3)c1)CC2 | 11.8% (inactive)
20 | O=Nc1c(-c2c(O)[nH]c3ccccc23)[nH]c2ccccc12 | -29.3% (inactive)
21 | Cn1cnc2c(NC3CCCC3)ncnc21 | 4.32% (inactive)
22 | C/C=C1\C(=O)CC2C3CCC4=CC(=O)CC[C@]4(C)C3CC[C@]12C (stereo not given in full) | -7.63% (inactive)
23 | COc1[nH]c2ccc(F)cc2c1C(=O)OCC1CCN(CCNS(C)(=O)=O)CC1 | -6.11% (inactive)
24 | Cc1cccc(C)c1NC(=O)C[N+](C)(C)C | -3.1% (inactive)
25 | CCCn1c(=O)c2[nH]c(-c3ccc(OCC(=O)Nc4ccc(C#N)cc4)cc3)nc2n(CCC)c1=O | -5.98% (inactive)
